Source: PubChem BioAssay (Tox21)
Unmarked numbers belong to inactive results. Entries that show only a call come without a potency. The source made the active and inactive calls. Calls follow the shape of the dose curve; as a rule, active = well fitted activation curve with a large enough effect in the repeat runs; inconclusive = weak or mixed curves; inactive = flat fitted curve, though single readings scatter.

test: A CellTox Green Cytotoxicity Assay to monitor cytotoxicity in HepG2 cells - 0 hour (AID 1224882); settings: CellTox Green fluorescence; series mostly up to 76.8 µM; also: nearly all actives have a fitted effect of over 35% in size
Source text: National Center for Advancing Translational Sciences [NCATS]
NIH Chemical Genomics Center [NCGC]
U.S. Environmental Protection Agency [EPA]
National Institutes of Environmental Health Sciences [NIEHS]
National Toxicology Program [NTP]
Cell-based models are critical for drug discovery. Determining the natural cytotoxic effects resulting from test compounds is an essential research activity. A CellTox Green Cytotoxicity Assay to monitor cytotoxicity in real time of continues cell culture during 40 hours of the compound treatment was used to screen Tox21 10K library compounds in HepG2 cells. CellTox Green Cytotoxicity Assay is a nonlytic, homogeneous, biofluorescent method to measure cytotoxicity in cell culture after experimental manipulation. The assay system uses a proprietary asymmetric cyanine dye that is excluded from viable cells but preferentially stains the dead cell's DNA. […] Viable cells produce no appreciable increases in fluorescence. Therefore, the fluorescence signal produced by the binding interaction with dead cell DNA is proportional to cytotoxicity.
The mixture of HepG2 cell suspension and reagents were dispensed at 600cells/6 ul/well in 1536-well tissue culture treated black solid bottom plates using a Multidrop dispenser. After the assay plates were incubated at a 37 C/5% CO2 incubator for 5 hours, 23 nL of compounds dissolved in DMSO, positive and negative controls was transferred to the assay plate by a pintool work station. The plates were incubated at 37 C for 40 hours. The fluorescence intensity were measured at 0h, 8h, 16h, 24h, 32h and 40h time points using ViewLux plate reader during compound treatment.

Row | Compound | Potency | cytotoxicity
1 | O=C(NC(=O)c1ccccc1Cl)Nc1ccc(OC(F)(F)F)cc1 | inactive | –
2 | [O]=[Cr][O][Cr]=[O] | inactive | –
3 | CC#C[C@]1(O)CC[C@H]2[C@@H]3C[C@H](C)C4=CC(=O)CC[C@]4(C)[C@H]3CC[C@@]21C | inactive | –
4 | [Cl][Hg][c]1ccccc1 | inactive | –
5 | CSC1=N[C@@](C)(c2ccccc2)C(=O)N1Nc1ccccc1 | inactive | –
6 | CCCC[N+]1(C)CCCC1 (tested in a mixture with another compound) | inactive | –
7 | ClC(Cl)C(Cl)(Cl)Cl | inactive | –
8 | C[C@@H]1CC2=CC(=O)CC[C@@H]2[C@H]2CC[C@@]3(C)[C@@H](CC[C@]3(C)O)[C@@H]21 | inactive | –
9 | Fc1ccc(C(OCCN2CCN(CCCc3ccccc3)CC2)c2ccc(F)cc2)cc1 | inactive | –
10 | Oc1cc(Cl)cc(Cl)c1 | inactive | –
11 | O=C(NC(=O)c1c(F)cccc1F)Nc1ccc(Oc2ccc(C(F)(F)F)cc2Cl)cc1F | inactive | –
12 | O=[N+]([O-])c1cc(C(F)(F)F)c(Cl)c([N+](=O)[O-])c1Nc1ncc(C(F)(F)F)cc1Cl | inactive | –
13 | CC1=C2C[C@H]3[C@@H](CC=C4C[C@@H](O)CC[C@@]43C)[C@@H]2CC[C@]12O[C@@H]1C[C@H](C)CN[C@H]1[C@H]2C | inactive | –
14 | C=CCBr | inactive | –
15 | Clc1c(Cl)c(Cl)c(Cl)c(Cl)c1Cl | – | 1.34% [at 6.97 µM]
16 | C1=CCC=C1 | inactive | –
17 | COc1nc(C)nc(NC(=O)NS(=O)(=O)c2ccccc2Cl)n1 | inactive | –
18 | C#CCO | inactive | –
19 | ClCBr | inactive | –
20 | CCCCCON=O | inactive | –

Row | Compound | Potency | cytotoxicity
21 | OCC(Br)CBr (stereo not given) | inactive | –
22 | O=Cc1ccccc1 | inactive | –
23 | ClC1(Cl)C2(Cl)C3(Cl)C4(Cl)C(Cl)(Cl)C5(Cl)C3(Cl)C1(Cl)C5(Cl)C24Cl (stereo not given) | inactive | –
24 | O=c1[nH]c(Cl)c(Cl)cc1Cl | inactive | –
25 | CC(=O)[O][Pb]([c]1ccccc1)([c]1ccccc1)[c]1ccccc1 | inactive | –
26 | CCC[CH2][Sn]([CH2]CCC)([CH2]CCC)[O][Sn]([CH2]CCC)([CH2]CCC)[CH2]CCC | – | 5.3% [at 6.97 µM]
27 | CC(=O)[O-].CC(=O)[O-].CC(=O)[O-].[Cr+3] | inactive | –
28 | O.O.O.O.O.O.O=S(=O)([O-])[O-].[Ni+2] | inactive | –
29 | O=P(Cl)(Cl)Cl | inactive | –
30 | CCCN | inactive | –
31 | S=C=NCCc1ccccc1 | inactive | –
32 | CNC(C)(C)Cc1ccccc1 | inactive | –
33 | CCO/N=C(\CC)C1=C(O)CC(c2c(C)cc(C)cc2C)CC1=O (stereo not given) | inactive | –
34 | CN1C(=O)[C@@H](NC(=O)c2cc3ccccc3[nH]2)N=C(c2ccccc2)c2ccccc21 | inactive | –
35 | CSSC | inactive | –
36 | CCn1cc[n+](C)c1 (tested in a mixture with another compound) | inactive | –
37 | CCNS(=O)(=O)C(F)(F)C(F)(F)C(F)(F)C(F)(F)C(F)(F)C(F)(F)C(F)(F)C(F)(F)F | inactive | –
38 | CO/N=C(/C1=NOCCO1)c1ccccc1Oc1ncnc(Oc2ccccc2Cl)c1F | inactive | –
39 | Cc1cc(C2CC2)nc(Nc2ccccc2)n1 | inactive | –
40 | CC(C)=CCN1CC[C@@]2(C)c3cc(O)ccc3C[C@@H]1[C@@H]2C | inactive | –
